Screens: PubChem, The Scripps Research Institute Molecular Screening Center
PAFAH2 FP inh – PAFAH2 enzyme inhibitors, primary screen, biochemical, fluorescence polarization, human; Platelet-activating factor acetylhydrolase 2, cytoplasmic (Homo sapiens), Q99487; recombinant PAFAH2, FP-rhodamine activity probe; inhibition, % at 3.39 µM; 340,000 compounds, 0.99% hits;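 active = inhibition above the mean over all tested compounds plus 3 SD, cut at about 30% in these data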;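 also: inhibitors block probe labeling of enzyme so polarization drops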
pPAFAH inh – pPAFAH enzyme inhibitors, primary screen, biochemical, fluorescence polarization, human. Platelet-activating factor acetylhydrolase (Homo sapiens), Q13093. recombinant pPAFAH, FP-rhodamine probe fluorescence polarization. inhibition, % at 3.39 µM. 330,000 compounds, 1.5% hits. AID 463082, 2010;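 active = inhibition above the mean inhibition across the screen plus 3 SD, cut at about 25% in these data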;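 also: inhibitors block binding of the rhodamine activity-based probe so polarization drops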
Rin1 Abl inh – inhibitors of Rin1-Abl protein binding, primary screen, biochemical, TR-FRET | Tyrosine-protein kinase ABL1 (Homo sapiens) + Ras and Rab interactor 1 (Homo sapiens), … | 360,000 compounds, 0.4% hits | inhibition, % at 7.35 µM; in the data active = inhibition above about 5%, passing the limit was not always enough
E coli Lon inh – inhibitors of E. coli Lon protease, primary screen, biochemical, fluorescence polarization; P0A9M0; purified E. coli Lon protease; inhibition, % at 7.94 µM; 360,000 compounds, 0.42% hits; AID 602123, 2011; in the data active = inhibition above about 13%, passing the limit was not always enough
PAFAH1B2 inh – PAFAH1B2 enzyme inhibitors, primary screen, biochemical, fluorescence polarization, human; inhibition, % at 3.39 µM; Platelet-activating factor acetylhydrolase IB subunit alpha2 (Homo sapiens), P68402; 340,000 compounds, 1.2% hits; recombinant PAFAH1B2, FP-rhodamine activity probe;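 active = inhibition above the mean of all tested compounds plus 3 SD, cut at about 24% in these data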
Target sequence (P68402 whole entry, looked up): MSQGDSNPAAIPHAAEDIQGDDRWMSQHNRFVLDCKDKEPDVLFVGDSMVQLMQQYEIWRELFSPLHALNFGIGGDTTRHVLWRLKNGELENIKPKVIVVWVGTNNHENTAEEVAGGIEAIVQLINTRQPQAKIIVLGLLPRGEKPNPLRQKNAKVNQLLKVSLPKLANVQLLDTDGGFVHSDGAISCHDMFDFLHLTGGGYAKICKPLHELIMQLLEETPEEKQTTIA
PAFAH1B3 FP inh – PAFAH1B3 enzyme inhibitors, primary screen, biochemical, fluorescence polarization, human; Platelet-activating factor acetylhydrolase IB subunit alpha1 (Homo sapiens), Q15102; recombinant PAFAH1B3, FP-rhodamine probe; inhibition, % at 3.39 µM; 340,000 compounds, 0.28% hits;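 active = inhibition above the screen-wide average of all tested compounds plus 3 SD, cut at about 25% in these data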
Target sequence (Q15102 whole entry, looked up): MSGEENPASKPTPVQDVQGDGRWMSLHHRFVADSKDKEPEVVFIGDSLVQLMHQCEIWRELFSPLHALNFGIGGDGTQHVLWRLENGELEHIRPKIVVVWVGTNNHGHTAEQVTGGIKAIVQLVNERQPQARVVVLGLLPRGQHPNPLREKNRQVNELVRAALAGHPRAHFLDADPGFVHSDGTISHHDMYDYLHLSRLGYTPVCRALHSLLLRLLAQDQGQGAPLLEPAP
Hits are given with their value; – = inactive; · = not tested or not shown. An excerpt weighted towards active compounds, which were near 3.1% of everything screened.

SMILES	PAFAH2 FP inh	pPAFAH inh	Rin1 Abl inh	E coli Lon inh	PAFAH1B2 inh	PAFAH1B3 FP inh
O=C(Cn1nc(-c2ccccc2)oc1=O)OCC(=O)c1ccc(F)c(F)c1	–	–	–	–	–	–
C[C@@H]1O[C@@H](O[C@H]2[C@H](O)[C@@H](O)[C@H](Oc3c(-c4ccc(O)cc4)oc4cc(O)cc(O)c4c3=O)O[C@@H]2CO)[C@H](O)[C@H](O)[C@H]1O	–	–	–	–	–	–
CCN(CC)c1ccc(NC(=O)COC(=O)c2cccs2)cc1	–	–	–	–	–	–
O=C(c1ccc(=O)[nH]n1)N1CCN(S(=O)(=O)c2cccc(F)c2)CC1	34	·	–	–	–	34
O=C(NCCO)c1ccc(Cl)c(Cl)c1	–	–	–	–	–	–
O=C(O)C1=CC(=C(c2ccc(O)c(C(=O)O)c2)c2ccc(O)c(C(=O)O)c2)C=CC1=O	·	66	·	·	·	·
O=C(O)c1cccc2c1C(=O)c1ccc(N3CCCC3)cc1S2(=O)=O	–	–	–	48	–	–
O=c1[nH]c(CN2CCCCC2)ccc1O	·	·	18	–	·	·
COc1ccc(CCNc2oc(COc3ccc(Br)cc3)nc2C#N)cc1OC	–	–	–	–	28	–
CC(C)(C)c1ccc(OCC(=O)NNC(=O)Cc2cccs2)cc1	–	–	–	–	26	–
O=C(Nc1ccccc1Cl)C1CCCN(c2ncnc3c2nc2n3CCCCC2)C1 (stereo unspecified)	–	–	–	–	–	–
O=C(COC(=O)c1cccnc1Cl)Nc1cc(S(=O)(=O)N2CCOCC2)ccc1Cl	–	–	–	–	–	–
O=C1NC[C@H](CC2CCCCC2)N(CCc2cc(C(F)(F)F)cc(C(F)(F)F)c2)C1=O	·	·	·	–	·	·
CC(C)(C)C(=O)Nc1nc2c(s1)CN(Cc1ccccc1)CC2	–	–	–	–	–	–
COc1ccc(C(=O)Nc2cccc3c2CCCC3)cc1OC	–	–	–	–	–	–
CC(=O)Oc1ccc(N(C(C)=O)S(=O)(=O)c2ccc3ccccc3c2)cc1	–	–	–	–	–	–
CC1(OC(=O)C2CCCC2)C(=O)C=C2C=C(c3ccsc3)N(CCc3ccccn3)C=C2C1=O (stereo unspecified)	–	–	–	19.0	–	–
COc1ccc(CNc2oc(COc3ccc(Cl)cc3)nc2C#N)cc1	–	–	–	–	28	–
Clc1ccc2c(NCc3ccccn3)ccnc2c1	–	–	–	–	–	–
CCC1=NNc2cccc3c(OC)ccc1c23	·	48	·	·	·	·
COc1ccc(CN2CCC(C(=O)Nc3ccc(Oc4cccnc4)cc3)CC2)cc1	–	–	8.2	–	–	–
COC(=O)c1ccc(N2CCc3ccccc32)c([N+](=O)[O-])c1	–	25	–	–	–	–
Cc1ccccc1NS(=O)(=O)c1cc(C(=O)NCCC2=CCCCC2)ccc1Cl	–	–	–	–	–	–
CCC(C)(C)n1nnnc1C(c1ccncc1)N1CCC(Cc2ccccc2)CC1 (stereo unspecified)	–	26	–	–	–	–
O=c1[nH]c2c(s1)C(c1cccnc1)C1C3CCC(C3)C1S2 (stereo unspecified)	–	–	–	–	–	–
SMILES	PAFAH2 FP inh	pPAFAH inh	Rin1 Abl inh	E coli Lon inh	PAFAH1B2 inh	PAFAH1B3 FP inh
COc1cc(S(=O)(=O)Nc2cccc(C)c2)ccc1NC(=O)c1ccncc1	–	33	–	–	–	–
CC(=O)c1[nH]c(C)c(C(=O)N2CCCC(Nc3cccc(F)c3)C2)c1C (stereo unspecified)	–	–	–	–	–	–
Brc1ccc(CSc2nnc(-c3cnccn3)n2Cc2ccco2)cc1	–	–	–	–	30	–
O=[N+]([O-])c1ccccc1/C=C/C=N/n1c(-c2ccccc2)n[nH]c1=S	–	–	–	–	–	–
Cn1c(N)c(C(=O)COC(=O)c2ccnc3ccccc23)c(=O)n(C)c1=O	–	–	–	–	–	–
Cc1cccc(/C(N)=N/OC(=O)c2ccc(F)cc2)c1	–	–	–	–	–	–
CCOCCn1c(C)c(C(=O)OCC)c2cc(O)c3ccccc3c21	–	–	–	–	–	–
CCN(CC(=O)Nc1ccc(NC(C)=O)cc1)Cc1c(O)ccc2cc(Br)ccc12	–	–	–	–	68	–
CC(=O)Nc1ccc(NC(=O)c2ccccc2-n2cnnn2)cc1	–	·	–	–	–	–
O=C(COC(=O)CC1CC2CCC1C2)Nc1ccccc1Cl (stereo unspecified)	44.6	28.4	–	–	–	–
Cc1cnc(C(=O)OC(C)C(=O)Nc2ccccc2-c2ccccc2)cn1 (stereo unspecified)	–	–	–	–	–	–
O=C1NC(c2cccc(Br)c2)=N/C1=C\c1ccco1	–	31	–	–	–	–
Cc1ccnc(NS(=O)(=O)c2ccc(NC(=O)Cc3cccs3)cc2)n1	–	34	–	–	–	–
C[C@H]1CCC[C@]2(C)C[C@H]3OC(=O)C(CN4CCCCCC4)[C@H]3C=C12 (stereo partly specified)	–	–	–	–	30	–
CC(O)[C@H]1CNC(=O)C(=O)N1CCCCC1CCCCC1 (stereo partly specified)	–	–	–	–	–	–
O=C(N/N=C/c1c(O)ccc2ccccc12)c1cccc(C(F)(F)F)c1	–	30	–	–	–	–
Cc1c(C(=O)N2CCCCC2)c(S(=O)(=O)N2CCN(c3ccc(Cl)cc3)CC2)c(C)n1C	–	25	–	–	–	–
O=C(CSc1ccccn1)C12CC3CC(CC(C3)C1)C2	–	–	–	–	26	–
O=C(OCC(=O)c1ccc(Cl)s1)c1cnccn1	–	26	–	–	–	–
O=C(Cc1c(C(=O)O)[nH]c2ccccc12)NCCN1CCN(c2cccc(Cl)c2)CC1	–	–	–	–	25	–
O=C1CCC(C(=O)OCc2nnc(-c3ccccc3)o2)=NN1	–	–	–	–	–	–
COc1ccc(OC)c(/C=C2\Oc3cc(OCC(=O)N4CCC(C(=O)O)CC4)ccc3C2=O)c1	–	–	–	–	–	–
COc1ccc(CNC(=O)COC(=O)c2cc(S(=O)(=O)N3CCOCC3)ccc2O)cc1OC	–	–	–	–	–	–
O=S(=O)(NC(CO)Cc1ccccc1)c1ccc(Br)cc1F (stereo unspecified)	–	·	–	–	29	–
COc1cc(CNC(=O)CCCCCCC(C)C)ccc1O	–	26	–	–	–	–
O=C(NCc1cccc(C(F)(F)F)c1)c1ccc2nc([C@H]3C[C@H](O)[C@@H](CO)O3)[nH]c2c1	·	·	–	–	·	·
CCOC(=O)C(NCc1ccc(F)cc1)(NC(=O)c1ccccc1)C(F)(F)F (stereo unspecified)	–	–	–	–	–	–
C=CCOc1c(Cl)cc(C(=S)N2CCCC2)cc1OCC	–	–	–	–	–	–
N#CC(C(=O)C12CC3CC(CC(C3)C1)C2)c1nc2ccccc2[nH]1 (stereo unspecified)	31	–	–	–	–	–
